# Source: PubChem BioAssay
# Target: Torsin-1A-interacting protein 1 (Homo sapiens) (UniProt Q5JTV8)
# Assay: compound microarray binding of lysate hLAP1 – cell lysate, small-molecule microarray, COS7 lysate, 635/667 nm fluorescence, primary screen (AID 1116)
# Conditions: 635 nm fluorescence, higher = more signal
# Sequence of Torsin-1A-interacting protein 1 (Homo sapiens) (Q5JTV8 whole entry, looked up): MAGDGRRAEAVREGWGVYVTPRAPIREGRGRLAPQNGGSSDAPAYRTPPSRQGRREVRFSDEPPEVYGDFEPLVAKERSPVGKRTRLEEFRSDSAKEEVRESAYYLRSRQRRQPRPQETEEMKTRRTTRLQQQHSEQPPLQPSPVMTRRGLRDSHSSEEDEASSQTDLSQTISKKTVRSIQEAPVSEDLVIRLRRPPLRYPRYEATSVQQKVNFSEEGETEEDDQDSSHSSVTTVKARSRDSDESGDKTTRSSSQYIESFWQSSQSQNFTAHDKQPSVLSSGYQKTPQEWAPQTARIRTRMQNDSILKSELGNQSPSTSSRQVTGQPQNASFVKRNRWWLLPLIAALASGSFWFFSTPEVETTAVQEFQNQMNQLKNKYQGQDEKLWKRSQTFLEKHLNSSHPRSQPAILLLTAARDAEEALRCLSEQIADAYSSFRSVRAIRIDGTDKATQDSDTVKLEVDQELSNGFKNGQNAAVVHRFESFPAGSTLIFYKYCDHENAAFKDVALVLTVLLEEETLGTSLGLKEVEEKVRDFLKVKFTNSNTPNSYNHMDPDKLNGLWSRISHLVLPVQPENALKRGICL
row,Compound,composite z-score
1,CC[C@H]1C2=C3C(CC[C@H]4C(OC)OC[C@](C)([C@@H]34)N(C(=O)OC(C)(C)C)C2)C(CO)C1CO (stereo not given in full),2.23
2,CC(C)(C)OC(=O)CC[C@@]1(C(=O)NCc2ccccc2)N=C(c2ccc(OCCCO)cc2)O[C@@H]1c1ccccc1,2.67
3,CC(C)[Si](OCC[C@H]1O[C@]2(C(=O)N(Cc3ccccc3)c3ccccc32)[C@@H](C)[C@@H]1[Si](C)(C)O)(C(C)C)C(C)C,0.153
4,C[C@H]1COC(=O)[C@H](Cc2ccccc2)NC(=O)[C@@H](C)COC(=O)[C@H](Cc2ccccc2)NC1=O,1
5,COc1ccc([Si](C)(C)[C@H]2[C@H](CC(=O)N3Cc4ccccc4C[C@H]3CO)O[C@@]3(C(=O)N(Cc4cccc(N5CCOC5=O)c4)c4ccccc43)[C@@H]2C)cc1,0.473
6,CO[C@H]1COC(=O)[C@@H](OCc2ccccc2)C=C[C@H](C)[C@@H](OC)COC(=O)[C@H](OCc2ccccc2)C=C[C@@H]1C,-0.144
7,C=C(COC)C(=O)CC[C@H](OC(=O)c1ccccc1-c1ccccc1C(=O)O)c1cccc(OCCO)c1,3.73
8,Cc1ccc(S[C@]2(C(=O)O)CC(=O)N(Cc3ccccc3)[C@@H]2c2ccc(CO)cc2)cc1,-0.257
9,O=C(O)[C@@H]1Cc2c([nH]c3ccccc23)[C@@H](c2ccccc2)N1,0.3

# Target: Alpha-bungarotoxin (Bungarus multicinctus) (UniProt P60615)
# Sequence (P60615 whole entry, looked up): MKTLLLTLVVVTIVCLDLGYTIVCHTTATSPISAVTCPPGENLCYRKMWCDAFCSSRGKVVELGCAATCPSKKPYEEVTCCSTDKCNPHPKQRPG
# Assay: compounds binding labelled alpha-BTX control protein – biochemical, small-molecule microarray, Alexa647 label, 635/667 nm fluorescence, artefact control for SMM control protein annotation, profiling panel (AID 1117)
# Conditions: alpha-BTX-A647 binding fluorescence, higher = more signal
row,Compound,composite z-score
1,C=CCN1C(=O)[C@@]2(Cc3ccccc3)N=C(c3ccc(OCCCO)cc3)O[C@H]2c2ccccc21,1.66
2,CC(=O)Nc1ccc([C@H]2[C@H](C)CC[C@H]3C(=O)N4[C@@H](CC[C@@H](C)[C@@H]4c4ccc(NC(C)=O)cc4)C(=O)N32)cc1,0.884
3,COc1cc2c(cc1OC)CN(C(=O)[C@@H]1[C@H]3C(=O)O[C@H](c4ccccc4)[C@H](c4ccccc4)N3[C@H](c3ccccc3OCCO)[C@@]13C(=O)Nc1ccccc13)CC2,2.07
4,CCOC(=O)C[C@H]1[C@H](OC(=O)Cc2ccc3c(c2)OCO3)[C@@H](NC(=O)c2ccc3ccccc3c2)c2cc(OCCCO)ccc2N1C(=O)Cc1ccc(OC)cc1,0.454
5,CO[C@@H]1COC(=O)[C@H](C)NC(=O)CC=C[C@@H](C)[C@H](OC)COC(=O)[C@H](C)NC(=O)CC=C[C@H]1C,-0.59
6,CO[C@H]1COC(=O)CC=C[C@H](C)COC(=O)[C@@H](OCc2ccccc2)C=C[C@@H]1C,-0.74
7,CCCC[C@@H]1C[C@H]1[C@@H](NC(=O)c1ccccc1)c1ccccc1C(F)(F)F,1.61
8,CO[C@@H]1COC(=O)[C@H](C)NC(=O)CC=C[C@@H](C)[C@H](NS(=O)(=O)c2ccc(C)cc2)COC(=O)CC=C[C@@H]1C,-0.573
9,CC(=O)NCCCC[C@@H]1NC(=O)[C@H]2C[C@@H](C(=O)NCCCCCCN(C)C)[C@@H](c3cccc(OCCO)c3)N2C1=O,1.41
10,NC(=O)NCC#Cc1ccc2c(c1)[C@]1(C(=O)N2)[C@H](c2ccccc2OCCO)N2[C@H](c3ccccc3)[C@H](c3ccccc3)OC(=O)[C@H]2[C@@H]1C(=O)N1CCN(c2ncccn2)CC1,0.959
11,C[C@]1(C(=O)NCc2ccccc2)c2ccccc2C(=O)N(Cc2cc(C(F)(F)F)cc(C(F)(F)F)c2)[C@H]1c1ccc(CO)cc1,0.615
12,C=C(COC)/C(=C/C[C@@H](OC(C)=O)c1cccc(OCCO)c1)c1cc(C(=O)OC)ccc1OC,-1.07
13,COC(=O)[C@H]1[C@@H]2COc3ccccc3[C@H]2N[C@H]1C(=O)OC,0.854
14,CCc1cccc(NC(=O)O[C@H]2[C@H](OC(=O)Nc3ccccc3)[C@@H](OC(=O)Nc3ccccc3)[C@@H](OC)O[C@@H]2CO)c1,1.2
15,C=CCN1C(=O)[C@]2(O[C@H](CCn3cc(CCO)nn3)[C@@H]([Si](C)(C)c3ccc(OC)cc3)[C@@H]2C)c2cc(NC(=O)c3ccc(OC)cc3)ccc21,1.19
16,C=C(COC)/C(=C/C[C@H](OC(C)=O)c1ccc(OCCO)cc1)c1cnc2ccccc2c1,1.56
17,[N-]=[N+]=NCc1ccccc1C[C@]1(C(=O)N2CCCCC2)N=C(c2ccc(OCCCO)cc2)O[C@H]1c1ccccc1CN=[N+]=[N-],1.11
18,CO[C@H]1O[C@H](CO)[C@@H](OC(=O)Nc2ccccc2)[C@H](OC(=O)Nc2ccc3c(c2)OCO3)[C@@H]1OC(=O)Nc1ccc2c(c1)OCO2,0.361

row,Compound,composite z-score
1,CCOC(=O)C1=C[C@@H](c2ccccc2)N(S(=O)(=O)c2ccc(C)cc2)[C@H]1c1ccc(F)cc1,1.27
2,CCCC=C(CCC)[C@@H](NC(=O)c1ccc(C(F)(F)F)cc1)c1ccccc1,0.25
3,COC(=O)C[C@H]1O[C@]2(C(=O)N(Cc3ccccc3)c3ccc(I)cc32)[C@@H](C)[C@@H]1[Si](C)(C)c1ccc(OC)cc1,0.13
4,CCC(=O)[C@]12O[C@@]3([C@@H]4C(=O)OCC[C@@H]41)N(CC)C(C)=C(C(=O)OC)[C@@H](c1ccccc1)N3C2=O,0.175
5,COCCOC(=O)N1C(=O)[C@@]2(c3cc(C#CC4=CCCCC4)ccc31)[C@H](c1ccc(O)cc1)N1[C@H](c3ccccc3)[C@H](c3ccccc3)OC(=O)[C@H]1[C@@H]2C(=O)N1CCCCCCC1,1.69
6,O=C(CS)NCCCCCNC(=O)[C@H]1C[C@H]2C(=O)N3CCC[C@H]3C(=O)N2[C@H]1c1ccc(O)cc1,-1.3
7,CSCC[C@@H]1NC(=O)CC=C[C@@H](C)COC(=O)[C@H](CCSC)NC(=O)CC=C[C@@H](C)COC1=O,-0.222
8,COCCOC(=O)N1C(=O)[C@@]2(c3cc(C#CCNC(N)=O)ccc31)[C@H](C(=O)N1CCCCCCC1)[C@H]1C(=O)O[C@H](c3ccccc3)[C@H](c3ccccc3)N1[C@@H]2c1ccccc1OCCO,0.48
9,O=C1O[C@H](c2ccccc2)[C@H](c2ccccc2)N2[C@H]1[C@@H](C(=O)Nc1nc3ccccc3s1)[C@]1(C(=O)Nc3ccc(C#CC4(O)CCCCCC4)cc31)[C@H]2c1ccc(O)cc1,2.17
10,CC[C@H]1C2=C3C(CC[C@H]4C(OC)OC[C@](C)([C@@H]34)N(C(=O)OC(C)(C)C)C2)C(CO)C1CO (stereo not given in full),1.33
11,CC(C)(C)OC(=O)CC[C@@]1(C(=O)NCc2ccccc2)N=C(c2ccc(OCCCO)cc2)O[C@@H]1c1ccccc1,2.97
12,CC(C)[Si](OCC[C@H]1O[C@]2(C(=O)N(Cc3ccccc3)c3ccccc32)[C@@H](C)[C@@H]1[Si](C)(C)O)(C(C)C)C(C)C,-0.513
13,C[C@H]1COC(=O)[C@H](Cc2ccccc2)NC(=O)[C@@H](C)COC(=O)[C@H](Cc2ccccc2)NC1=O,0.856
14,COc1ccc([Si](C)(C)[C@H]2[C@H](CC(=O)N3Cc4ccccc4C[C@H]3CO)O[C@@]3(C(=O)N(Cc4cccc(N5CCOC5=O)c4)c4ccccc43)[C@@H]2C)cc1,0.894
15,CO[C@H]1COC(=O)[C@@H](OCc2ccccc2)C=C[C@H](C)[C@@H](OC)COC(=O)[C@H](OCc2ccccc2)C=C[C@@H]1C,-0.155
16,C=C(COC)C(=O)CC[C@H](OC(=O)c1ccccc1-c1ccccc1C(=O)O)c1cccc(OCCO)c1,-0.151
17,Cc1ccc(S[C@]2(C(=O)O)CC(=O)N(Cc3ccccc3)[C@@H]2c2ccc(CO)cc2)cc1,-0.198
18,O=C(O)[C@@H]1Cc2c([nH]c3ccccc23)[C@@H](c2ccccc2)N1,0.236
